According to ChEMBL document CHEMBL4513216, “Probing the Open Global Health Chemical Diversity Library for Multistage-Active Starting Points for Next-Generation Antimalarials” (ACS Infect Dis, 2020):
Screen size: about 68,000 compounds; about 2,700 (4%) showed an effect of 50% or more. Many of the other results were omitted from the sample, so strong results are more common in it than they were.

Tested on: Plasmodium berghei
Assay: Screen against P. berghei liver stage (PbLuc), transformed with Luciferase, at 2uM
Format: functional, HepG2
Conditions: tested at 2 uM

Row | SMILES | INHIBITION
1 | Cc1ccc(C)n1-c1ccc(C(=O)NCCNc2ncccn2)cc1 | 1.61%
2 | CS(=O)(=O)N1CCCC12CCCN(C(=O)c1ccno1)C2 (stereo not given) | 7.3%
3 | Cc1nc(CN2CCCC(Cn3cc(CCO)nn3)C2)c2ccccn12 (stereo not given) | -27.82%
4 | CCNC(=O)C1CCN(Cc2ccccc2OCC(F)(F)F)CC1 | 8.59%
5 | Cc1nn(C)cc1CNCc1ccc(N(C)C)cc1 | 8.09%
6 | CCNC(=O)CNS(=O)(=O)c1cc(Br)ccc1F | 42.32%
7 | O=C(C1CC1)N1CCC2(CCN(Cc3cccc(F)c3)CC2)CC1 | 27.05%
8 | OCCc1cc(CC2(NCc3ccncc3)COC2)no1 | 24.64%
9 | CCc1cn[nH]c1C1CCCN(C(=O)c2ncoc2C(C)C)C1 (stereo not given) | 27.85%
10 | Nc1ncnc2[nH]c(N3CCCCC3)nc12 | -87.36%
11 | O=C(Cn1nc2c(cc1=O)CCCC2)NC(C(=O)O)c1ccccc1 (stereo not given) | 25.23%
12 | CCn1cc(S(=O)(=O)Nc2nc3c(s2)CCCC3)cn1 | 23.02%
13 | CCCOC(C)Cn1ccc2[nH]c(=O)c(C#N)cc2c1=O (stereo not given) | 59.1%
14 | CCc1nnc(NC(=O)N(CCOC)Cc2ccc(C)o2)s1 | 83.98%
15 | CN(CCCNC(=O)c1ccccc1F)CC(F)(F)F | 66.74%
16 | O=C1CCC2(CCC(NC3CCOC3)CC2)N1Cc1ccccc1 (stereo not given) | 35.34%
17 | CC(C)C(=O)N1CCN(Cc2cnn(C)c2)CC2(CC(=O)N(C)C2)C1 (stereo not given) | -2.69%
18 | CCc1nccn1CCC(=O)N1CC(=O)N(c2ccccc2C)CC1C (stereo not given) | 26.21%
19 | O=C(COc1cccc(Cl)c1)N1CCOCC(O)(CN2CCCC2)C1 (stereo not given) | 52.1%
20 | CN(C)C(=O)CCS(=O)(=O)Cc1cc(Cl)c2c(c1)OCCO2 | 48.21%
21 | CC1N(CC2CC2)C(=O)COC12CCN(C(=O)c1cccs1)CC2 (stereo not given) | 32.04%
22 | CCc1nnc(CN(CC)C(=O)C2CC(=O)N(CC)C2)o1 (stereo not given) | 6.84%
23 | Cc1nc(CNCc2c(C)nn(C)c2N2CCOCC2)cs1 | -14.3%
24 | Cc1cnc(CN2C[C@H]3CC(Oc4ccccc4)C[C@H]3C2)cn1 (stereo not given in full) | 25.06%
25 | Cc1cccc(N(C)S(=O)(=O)c2cc(C(=O)O)cs2)c1 | 68.24%
26 | Cc1nc(C2CCCN(C(=O)c3cccc4c3OCO4)C2)sc1C (stereo not given) | 7.71%
27 | O[C@H]1Cc2ccccc2[C@H]1Nc1ncccc1C(F)(F)F | -12.95%
28 | CCCN1CCCN(C(=O)c2ccc(Oc3cccnc3)cc2)CC1 | 35.37%
29 | Cc1csc(C2CCCN(C(=O)c3cccc4c3OCO4)C2)n1 (stereo not given) | 57.11%
30 | O=C(C1CN(c2ncc(F)cn2)CC12CCOCC2)N1CCOCC1 (stereo not given) | -45.73%
